# Compound activity (PubChem)
# Only a sample is shown.
# aSyn 5UTR act = Activators via SNCA 5'UTR binding, MLPCN; 300,000 compounds, 7.1% hits; alpha-synuclein 5'UTR reporter, activators screen; activity score, % (tested at 7.5 µM), hits read low; in the data active means activity score below about -60%
# A number is an active result; i = inactive.
SMILES,aSyn 5UTR act
Clc1cccc(/C=N/Nc2ncnc3ccccc23)c1,-198
COC(=O)Cc1csc(Nc2ccc(Cl)cc2)n1,-68
c1ccc(Nc2nnc(-c3cccc4ccccc34)o2)cc1,-92.8
S=C(Nc1ccc2nsnc2c1)N1CCCCCC1,-148
CC(=O)c1sc(NC(=O)c2ccc3c(c2)OCO3)nc1C,-135.6
O=C(CN1C(=O)S/C(=C\c2ccc(O)cc2)C1=O)c1ccccc1,-157
Cc1cccc(NS(=O)(=O)c2ccc(-c3cnc(C4CC4)o3)cc2)c1C,i
CCN1C(=O)S/C(=C\c2ccc(N3CCOCC3)cc2C)C1=O,-148
C#CCn1c(=NC(=O)c2ccc(Cl)s2)sc2cccc(OC)c21,-79
COc1cc2c(cc1NC(=O)C(C)OC(=O)c1ccc(S(=O)(=O)Nc3ccccc3Cl)cc1)oc1ccccc12 (stereo not drawn),-115.5
c1ccc(CNc2ncnc3c2cnn3-c2ccccc2)cc1,-256.4
O=C(Nc1cccc(O)c1)c1ccc(S(=O)(=O)N2CCCCCC2)cc1,-68
Cc1nc2ccccn2c1C(=O)N/N=C/c1ccc2c(c1)OCO2,-96.1
CCOC(=O)c1sc2nc(-c3cccnc3)ccc2c1N,-150
O=C(Nc1ccccn1)c1ccc(S(=O)(=O)N2CCCCC2)cc1,-121
Cc1cccc(N=Nc2cn[nH]c2-c2ccco2)c1,-125
CC1CC/C(=C\c2ccc3c(c2)OCO3)C(=O)/C1=C/c1ccc2c(c1)OCO2 (stereo not drawn),-80
O=C(Nc1ccccc1)Nc1cccc(Cl)c1Cl,-237
Oc1cccc2ccc(/C=C/c3cccs3)nc12,-171.7
CCN(CC)CC#CC(OC)(c1ccccc1)c1ccccc1,-81
O=C(NCc1ccccc1)c1cc(-c2ccco2)on1,-97
Cc1ccc(NC(=O)C(=O)NCc2ccccn2)cc1,-110
Oc1ccc2ccccc2c1N=Nc1ccccn1,i
Cc1cc(C)c2nc(N3CCCC(C(=O)NC4CCCC4)C3)sc2c1 (stereo not drawn),-90
CC(C)(C)c1ccc(-c2nc(NCc3cccnc3)c3ccccc3n2)cc1,-96
SMILES,aSyn 5UTR act
CCOC(=O)c1sc(NC(=O)Nc2ccccc2Cl)cc1C,-94.9
Cc1ccc2nc(NC(=O)c3ccc4c(c3)OCO4)sc2c1,-130
CCCC(=O)Nc1ccc(-c2nc3cc(C)ccc3o2)cc1,-149
Cc1ccnc2nc(C(=O)Nc3cc(Cl)ccc3N3CCOCC3)nn12,-77
Cc1ccc(C(=O)NNc2cc(N3CCCC3)nc(N3CCCC3)n2)cc1,i
C=CCn1c(=O)c(C(=O)Nc2ccccc2S(N)(=O)=O)c(O)c2ccccc21,-156.1
S=c1[nH]nc(-c2cc3c(s2)-c2ccccc2CC3)o1,-123
CC(C)n1c(/C=C/[C@@H](O)C[C@@H](O)CC(=O)O)c(-c2ccc(F)cc2)c2ccccc21,i
Cc1cc(C(=O)NNC(=O)c2ccc(Cl)cc2Cl)c(C)o1,-76
CN1Cc2c(N3CCOCC3)nc3sc(C(=O)c4ccc(Br)cc4)c(N)c3c2CC1(C)C,i
Cc1ccc(N2C(=O)c3ccc(N)cc3C2=O)cc1,-182
COc1ccc(OC)c(/C=C2\SC(=S)N(Cc3cccnc3)C2=O)c1,-62
COc1cc(OC)cc(C(=O)NCCOc2ccccc2)c1,-121
Cc1ccc(C(=O)Nc2cccc(C(F)(F)F)c2)cc1NC(=O)c1ccno1,i
CCOc1ccc(N(CC(=O)Nc2ccc(C)cc2)S(C)(=O)=O)cc1,-113.0
Oc1ccc(C=Nc2ccccc2-c2nc3ccccc3[nH]2)cc1,-142.0
COc1ccc(OC)c(NC(=O)NC2(C(F)(F)F)Oc3ccccc3O2)c1,-73
COc1c(O)cc2c(c1O)C(=O)CC(c1ccccc1)O2 (stereo not drawn),-102
Cc1ccc(/C=N/NC(=S)N2CCOCC2)cc1,-85
CN(C)C(=S)Nc1nc2ccccc2s1,-137
O=C(NC(=S)Nc1ccc(Br)cc1)C1CCCCC1,-68
Cc1ccc(NC(=O)C2Cc3ccccc3O/C2=N\O)cc1C (stereo not drawn),-127
Cc1ccccc1Cn1c(=O)n(Cc2ccco2)c(=O)c2ccccc21,i
O=C(/C=C/c1cccc(Cl)c1)NCCc1ccccc1,-67
O=C1CN(c2nc(-c3cccs3)nc3sc4c(c23)CCCC4)CCN1,-109
SMILES,aSyn 5UTR act
CN(C)S(=O)(=O)c1cc(NC(=O)c2cc(=O)c3ccccc3o2)ccc1Cl,-66
c1ccc2[nH]c(SCC3CCCCO3)nc2c1 (stereo not drawn),-76
CCc1ccc(CCC(=O)Nc2ccccc2C(=O)O)o1,-85
Nc1c(-c2ccc(Cl)cc2)cnc2c(-c3ccccc3)cnn12,-205
Cc1ccc(-n2cc(CN3CCC(CO)(Cc4ccccc4)CC3)cn2)cc1,-108
N/C(=N\OC(=O)c1ccc([N+](=O)[O-])cc1)c1ccc(Br)cc1,-81
O=C(NCCOc1ccccc1)C1CCCCC1,-89
Cc1cc(NC(=O)c2cccc(Cl)c2)n[nH]1,-70.8
COc1ccc(Cn2c(C3CC3)nc3ccc(NC(=O)c4ccco4)cc3c2=O)cc1,-152
COc1ccccc1/C=C1\SC(N2CCC(C)CC2)=NC1=O,-94
COc1ccc(/C=C/C(=O)Nc2ccccc2C(=O)NCC(c2ccc(OC)cc2)N(C)C)cc1 (stereo not drawn),-80.0
COc1ccc(C(=O)/C=C/c2ccccc2C(F)(F)F)cc1,-68.1
COc1ccc(NC(=O)COc2ccccc2)c(OC)c1,-114.7
O=C(Nc1sc2c(c1C(=O)O)CCCCC2)c1ccco1,-96
Cc1ccc(NC(=S)NC2CCCCC2)cc1S(=O)(=O)N(C)C,-65
C=CCn1c2ccccc2c(=O)c2cc(C#Cc3ccsc3)ccc21,-211.2
CCOC(=O)c1ccc(NC(=O)c2nc(S(=O)(=O)Cc3ccccc3)ncc2Cl)cc1,i
O=C(Nc1ccccc1)ON=C1c2ccccc2-c2ccccc21,-106.1
COc1ccc(C(=O)NCCn2ccc3ccccc32)c(OC)c1,-89.8
O=C(NC1CCCC1)c1cc(-c2cccc(Cl)c2)on1,-186
O=C1CCCC2=C1C(c1ccco1)Nc1ccc(C(=O)c3ccccc3)cc1N2 (stereo not drawn),-81
COC(=O)Cn1c(=NC(=O)c2ccc(Cl)s2)sc2cc(F)ccc21,-111
Cc1cc(/C=N/n2cnnc2)c(C)n1-c1ccc(OCc2ccccc2F)cc1,-81.9
Cn1cc(/C=N\NC(=O)c2cccs2)c2ccccc21,-280
COc1ccc(CNc2ncccc2[N+](=O)[O-])cc1,-79.5
SMILES,aSyn 5UTR act
O=c1[nH]c(/C=C/c2ccccn2)nc2ccccc12,-176.1
CCS(=O)(=O)N1CCCC(c2nc(-c3cccc(OC)c3)no2)C1 (stereo not drawn),-102
COC(=O)c1ccc(NC(=O)C2CCCO2)cc1 (stereo not drawn),-64
COc1ccc(-c2nn(-c3ccccc3)cc2N)cc1,-167.3
CCC(=O)Nc1cc(C(=O)OCC(=O)c2ccccc2Cl)ccc1C,-168
S=C(Nc1ccc(OCc2ccccc2)cc1)Nc1cccc(Cl)c1Cl,-102
CC(=O)NCCc1nc2cc(NC(=O)c3ccccc3Cl)ccc2n1C,-62
Cc1cc(C(=O)N/N=C/c2ccccc2Br)no1,-68.4
O=C(NCCc1cccs1)c1ccc(Cl)c(Cl)c1,-209
O=C(CCSc1ccc(Cl)cc1)N1CCN(c2ncccn2)CC1,-103
O=C(Nc1cc(-c2nc3ncccc3o2)ccc1Cl)c1ccc([N+](=O)[O-])o1,-199.9
CCCn1c(C)cc(C(=O)COc2ncnc3sccc23)c1C,-150
N#Cc1ccc(-c2cccnc2)nc1SCC(=O)Nc1sc2c(c1C#N)CCC2,-88
COc1cc(C)ccc1OCc1cc(C(=O)N2CCCCCCC2)no1,-62
O=c1sc(N2CCN(c3ccccc3F)CC2)nc2ccsc12,-192
